High-throughput results: PubChem BioAssay, National Center for Advancing Translational Sciences (NCATS)
Pf Dd2 growth: qHTS Primary assay for Inhibitors of Plasmodium falciparum Dd2 growth in vitro | P. falciparum Dd2 growth, SYBR Green, 72 h | Potency, µM (top dose mostly 28.9 µM), inactives show top-dose activity, negative = inhibition, actives largely listed as inhibitors | 120,000 tested, 4.3% active | AID 1347417, 2020; active means well fitted inhibition curve with a large enough effect;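 further: plate controls were DMSO vehicle for no effect and reference drug for full effect; nearly all actives have a fitted effect of over 65% in size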
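Readout: SYBR Green fluorescence, 485 nm excitation, 535 nm emission, after ~16 h lysis at 37C. Before that, Dd2-infected red cells (2.5% hematocrit) grew 72 h with compound, 29 uM top final concentration.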
Starred values were filed as active, the others as inactive; i = inactive; ! = not confirmed by another sample; [ ] = another dose, or the depositor's remark. This is one part of a sample in which hits are shown more often than they occur. Potency means the concentration at half of the fitted maximal effect.

SMILES | Pf Dd2 growth
Cc1nc(C2CC(NC3CCN(c4ccccc4F)CC3)C2)cc(=O)[nH]1 (configuration not stated) | -8%
c1ccc(-c2cc3c(cn2)CN(Cc2c[nH]c4ccccc24)CCN3)cc1 | 7.9µM*
COc1ccc(S(=O)(=O)N(CC(=O)N2CCc3ccccc3C2)c2ccc(C)cc2)cc1 | -21%
COc1ccccc1CN1CCc2nc(C(=O)Nc3ccccc3)oc2CC1 | 11µM*
O=C1COc2ccc(-c3cn[nH]c3)nc2CN1Cc1ccc(C(F)(F)F)cc1 | i
Cc1oc2c(c1C(=O)N1CCN(c3ccccc3)CC1)CN(Cc1ccc(F)cc1)CC2 | 11µM*
CCCN1C(=O)CCc2cc(NC(=O)c3ccc(C)s3)ccc21 | -11%
O=C1Cc2cc(S(=O)(=O)Nc3cccc(C(F)(F)F)c3)cc3c2N1CCC3 | i
O=C(C1CCN(c2cn[nH]c(=O)c2)C1)N1CCCC1 (configuration not stated) | 4%
Cc1ccc(-c2ncc(C(=O)Nc3ccc(F)c(F)c3)c(-c3ccncc3)n2)cc1 | -22%
O=C(NCc1cccc(F)c1)c1c(OCC2CC2)cc(=O)n2c1CCCCC2 | 3%
CCCCS(=O)(=O)N1C[C@@H](C(N)=O)[C@H](c2n[nH]c(C)n2)C1 | 22%
Cc1ccc2[nH]c(=O)c(CCC(=O)N(C)Cc3cn(C)nc3C)cc2c1 | -16%
COc1ccc(-c2nc(C3CC3)nc3c2CCN(CC2CC2)CC3)cc1 | -11%
COc1cc(CN2CCN(Cc3cnc(SC)nc3)CC2CCO)cc(OC)c1 (configuration not stated) | i
CCCNC(=O)NCC1(COc2ccc(S(C)(=O)=O)cc2)C[C@@H](O)[C@@H](O)C1 (some centres not stated) | 6%[44.1 µM]
COCCn1ncc(N2CCC(C(=O)NCCCN3CCc4ccccc4C3)C2)cc1=O (configuration not stated) | i
COc1cccc(CC(=O)N2CCC3(CC2)OC(=O)N(Cc2csc(C)n2)C3(C)c2ccccc2)c1 (configuration not stated) | 4µM*
COc1ccc(CN2C(=O)COC[C@H]2C(=O)NCc2ccc(Cl)cc2)cc1OC | 6%
COC[C@H]1CCCN1C(=O)CC[C@H]1CNC(=O)[C@@H]2[C@@H](CCN2Cc2ccccc2)N1C | 14%[44.1 µM]
O=C(Cn1nc2c(cc1=O)CCCC2)NC1CCN(Cc2ccc(F)cc2)CC1 | 5%
CC1=C[C@@H](CO)[C@H](C(C)C)C[C@H]1CC(=O)N1CCN(c2ccccn2)CC1 | i
CCOc1ccc(CN2C(=O)c3ccccc3Sc3ccc(C(=O)NCc4ccc5c(c4)OCO5)cc32)cc1 | 10µM*
O=C1CCSC2(C(=O)N(Cc3ccc(F)cc3)c3ccccc32)N1c1ccc(F)c(F)c1 (configuration not stated) | -6%
COc1ccc(F)c(CN2CCCC(O)(CN3CCOC(C)(C)C3)C2=O)c1 (configuration not stated) | 9%
SMILES | Pf Dd2 growth
CCn1cc(CN2CCN(C(=O)c3ccc4[nH]ccc4c3)CC2)ccc1=O | 16%
COc1ccc(Nc2ncc3c(n2)CCN(Cc2cc(Br)cs2)C3)c(OC)c1 | 46%
CN1CCCC2(Cc3ccccc3CN(C(=O)Cc3ccc(O)cc3)C2)C1 (configuration not stated) | i
Cn1c(CN2CCOC[C@H]2c2ncc(-c3ccc(Cl)cc3)[nH]2)nc2ccccc21 | 10µM*
COc1cc(CNc2ccc3[nH]c(=O)[nH]c3c2)cc(Br)c1OCc1ccc(F)cc1 | 13µM*
CCc1nc2c(c(-c3ccc(Cl)cc3)n1)CN(C(C)=O)CC2 | 3%[44.1 µM]
NCCO[C@H]1C[C@@H](O)C12CCN(C(=O)Cn1cnnn1)CC2 | -8%
COCCOc1cc(=O)n2c(c1C(=O)NCc1ccc(C)cc1)CCOCC2 | -14%
CCN1CCC2(Cc3ccccc3CN(C(=O)Cc3ccc(OC)cc3)C2)C1 (configuration not stated) | 8.9µM*
CCOc1cc(C2c3c(oc4ccccc4c3=O)C(=O)N2Cc2ccc(OC)cc2)ccc1O (configuration not stated) | -5%
COc1ccc(C(=O)N2C[C@@H](CO)[C@H](c3nc(C4CC4)no3)C2)cc1 | 17%
C=CCNC(=O)N[C@H]1[C@H](O)[C@@H](N2CCN(C)CC2)[C@@H]2OC[C@H]1O2 | i
COCc1cc(=O)n(CC(=O)Nc2ccccc2)c(N2CCOCC2)n1 | i
C[S+](=O)([O-])CCn1ncc2cc(OCc3cccc(-c4cncnc4)c3)ccc21 | i
Cc1cc(CN2C[C@H](NC(=O)CNS(C)(=O)=O)[C@@H](C3CC3)C2)on1 | -12%
CCOc1cc(C(=O)Nc2ccc(-c3cn4cccnc4n3)cc2)cc(OCC)c1OCC | -17%
COc1ccccc1CN1CCC2(CC1)OC(=O)N(Cc1ccc(NC(C)=O)cc1)C2(C)c1ccccc1 (configuration not stated) | 13µM*
COc1cccc(C2c3c(oc4ccc(C)cc4c3=O)C(=O)N2CCCN2CCOCC2)c1OC (configuration not stated) | 22%
COc1ccc(-c2nc(C3CC3)nc3c2CCN(Cc2ccsc2)CC3)cc1 | 10µM*
CCOc1ccc(CNC(=O)c2oc3c(c2C)-c2nn(Cc4cccc(Cl)c4)cc2CC3)cc1 | 11µM*
Cn1c(=O)c2c(-c3ccccc3Cl)n(Cc3ccc(Cl)cc3)cc2n(C)c1=O | -24%
Cc1cc2nc3n(c(=O)c2n1CC(=O)N1CCN(c2ccccc2F)CC1)CCCCC3 | i
O=C([C@@H]1C[C@H](F)CN1C(=O)c1cccs1)N1CCOCC1 | 35%
CCOC(=O)Cc1ccc(NC(=O)NCc2cccn2Cc2ccccc2)cc1 | -28%
COc1ccc(-c2cc(N3CCC(NC(=O)c4ccc(Br)cc4)C3)n[nH]2)cc1 (configuration not stated) | -22%
SMILES | Pf Dd2 growth
CC(C)c1ccc(NC(=O)C2CCN(C(=O)c3ncn4c3COC(c3ccc(F)cc3)C4)CC2)cc1 (configuration not stated) | -16%
CCOC(=O)c1ccccc1NC(=O)C1CCN(c2ncnc3c2nc2n3CCCCC2)CC1 | -7%
CCOc1cc(=O)n2c(c1C(=O)NC1CCCCCC1)CCCC2 | 51%
Cc1ccc2nc(C3CCCN(CC4CCCC4)C3)[nH]c(=O)c2c1 (configuration not stated) | 8.9µM*!
CCc1noc(-c2cn(C3CCN(C(=O)COc4ccc(F)cc4)C3)nn2)n1 (configuration not stated) | i
CNC1CCc2nn(C)c(=O)n2CC1 (configuration not stated) | 21%
CN1C(=O)c2cccn2CC1CNC(=O)c1n[nH]c(=O)c2ccccc12 (configuration not stated) | 16%
O=C(C1CCCN(C2CCN(c3ncnc4sccc34)CC2)C1)N1CCCC1 (configuration not stated) | -20%
c1cc(-c2noc([C@@H]3CCCN3C3CCC3)n2)cc(N2CCOCC2)n1 | i
COc1ccccc1-c1nc(C(=O)NCc2cccnc2)n2ccncc12 | 10µM*!
O=C(COc1ccc(Cl)cc1)Nc1sc2c(c1C(=O)Nc1cccc(Cl)c1)CCCC2 | 1%
COCCN1C(=O)C(CC(N)=O)=C2CCCCC21 (configuration not stated) | 15%
CC(=O)N1Cc2ccccc2CC2(CCCN(CC3CCOCC3)C2)C1 (configuration not stated) | -5%
COC(=O)CNC(=O)N1CCC(N2CC3CC(C2)[C@H]2CCCC(=O)N2C3)CC1 (some centres not stated) | -2%
COCCn1c(=O)n([C@H]2CCCN(S(=O)(=O)c3cn(C)cn3)C2)c2ncccc21 | 2%
